Results reported in PubChem BioAssay (NCATS).
Inconclusive results are not listed. Entries that show only a call come without a potency. Activity calls are given as the source filed them. Calls come from the whole dose curve; as a rule, active = well fitted inhibition curve with a large enough effect; inconclusive = small, poorly fitted or top-dose-only effect; inactive = flat fitted curve, though single readings scatter.

target: Calcium and integrin-binding protein 1 (Homo sapiens) (UniProt Q99828); assay: Primary qHTS for Identification of Calcium Integrin Binding Protein 1 (CIB1) Competitor (AID 1508620); settings: CIB1-GST / FITC-alphaIIb peptide fluorescence polarization; series mostly up to 114 µM;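 note: GST tagged CIB1 binding a fluorescein labelled alphaIIb integrin peptide tracer; top concentration of the series differs between compounds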
Sequence (Q99828 whole entry, looked up): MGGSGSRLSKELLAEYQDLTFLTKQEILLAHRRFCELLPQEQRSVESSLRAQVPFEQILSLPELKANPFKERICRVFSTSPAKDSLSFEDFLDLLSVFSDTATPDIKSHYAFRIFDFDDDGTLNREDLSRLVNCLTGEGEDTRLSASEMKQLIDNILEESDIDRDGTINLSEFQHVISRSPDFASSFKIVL
Summary of the method: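 Fluorescence polarization competition: CIB1-GST (1 uM final) preincubated with compound 15 min at room temperature, then FITC-labeled alphaIIb peptide (100 nM final) added for another 15 min. Polarization read at Ex 480/Em 540.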

Structure (SMILES) | Potency
CCC(=O)NC(c1cccs1)c1cc([N+](=O)[O-])c2cccnc2c1OC (centres undefined) | inactive
Cc1cccc(-c2csc3ncnc(Sc4nnnn4C)c23)c1 | inactive
CC(C)(C)OC(=O)CC(=O)NNC(=O)c1cc2ccccc2[nH]1 | inactive
N#Cc1cccc(-c2csc(N3CCC(C(N)=O)CC3)n2)c1 | inactive
c1ccc(CNc2ccc(N3CCOCC3)cc2)cc1 | inactive
O=C(Cn1nc(-c2ccccc2)ccc1=O)NCCc1ccccc1 | inactive
c1nc(N2CCC(N3CCCC3)CC2)c2cc(-c3ccc4c(c3)OCO4)ccc2n1 | inactive
COc1ccc(C(=O)N(Cc2cccs2)Cc2cccs2)c(O)c1 | inactive
C(#Cc1cccs1)c1cccnc1 | inactive
CN1CCN(c2cccc(Nc3nn4c(=O)c5ccccc5nc4s3)c2)CC1 | inactive
COCC1CCCN(C(=O)CC(c2ccc3c(c2)OCO3)c2c(O)cc(OC)cc2OC)C1 (centres undefined) | inactive
CCOC(=O)C1CCN(c2ccc(NCc3ccc(-c4ccc(C#N)cc4)o3)cc2)CC1 | inactive
Cc1cc(NCc2ccc(NC(=O)Cc3ccc(Cl)c(Cl)c3)cc2)no1 | inactive
COc1cccc(C2c3c(ncn(-c4ccc(C)cc4)c3=N)Oc3ccc4ccccc4c32)c1 (centres undefined) | inactive
COC(=O)c1ccc2nc(NC3=NC(c4[nH]ncc4Cl)C4=C(CCCC4=O)N3)oc2c1 (centres undefined) | inactive
O=C1c2ccccc2C(=O)N1C1CCCCC1 | inactive
CC(C)c1ccccc1SC1=NS(=O)(=O)c2ccccc21 | inactive
COc1ccc(C(=O)N(Cc2ccccc2)Cc2ccc(OC)c(COc3ccc(NC(C)=O)cc3)c2)c(O)c1 | inactive
N=c1c2c(ncn1-c1ccccc1)Oc1ccc3ccccc3c1C2c1ccc2c(c1)CCO2 (centres undefined) | inactive
Cc1ccc(CNc2ccc(N3CCOCC3)cc2)cc1 | inactive

Structure (SMILES) | Potency
NC(=O)C1CCN(c2nccc(-c3ccc4c(c3)OCCCO4)n2)CC1 | inactive
COc1cccc(-c2nnc3n2N=C(c2c(OC)cccc2OC)CS3)c1 | inactive
Cc1cc2c(s1)c1cnn(Cc3cccc([N+](=O)[O-])c3)c(=O)c1n2C | inactive
N#Cc1c(-c2cc(C(F)(F)F)cc(C(F)(F)F)c2)no[n+]1[O-] | inactive
COc1ccc(NC(=O)c2ccc(-c3nc4ccccc4[nH]3)cc2)cc1OC | inactive
COc1ccc(C2Nc3ccccc3C(=O)N2CC(C)(C)C)cc1COc1ccc(NC(C)=O)cc1 (centres undefined) | inactive
CCOC(=O)c1[nH]c2c(c1C)C(=O)CC(c1ccco1)C2 (centres undefined) | inactive
CNc1nc(C#N)c(-c2cccc3ccccc23)o1 | inactive
COc1cccc(-c2nnc3n2N=C(c2c(OC)cccc2OC)CS3)c1OC | inactive
COc1cccc(C2c3c(ncn(Cc4cccs4)c3=N)Oc3ccc4ccccc4c32)c1 (centres undefined) | inactive
COc1ccc(-c2ccc3ncnc(N(C)Cc4csc(C)n4)c3c2)cc1OC | inactive
COc1ccc(C(=O)Oc2ccc(-c3nc4ccccc4[nH]3)cc2)cc1OC | inactive
Nc1ncnc2c1ncn2[C@@H]1O[C@H](CN[S+](=O)([O-])NC(=O)c2cccc(-c3noc(-c4ccccc4F)n3)c2)[C@@H](O)[C@H]1O | inactive
FC(F)(F)c1cc(-c2ccc(CNc3nc(-c4ccncc4)nc4ccccc34)cc2)ccn1 | inactive
Cc1noc(C)c1-c1ccc2ncnc(NCc3ccc(F)c(F)c3)c2c1 | inactive
O=C(NCCc1nc2ccccc2n1CCOc1cccc(Br)c1)C1CCCCC1 | inactive
COc1ccccc1/C=C/C(=O)NCCc1nc2ccccc2n1CCOc1ccc(C)cc1 | inactive
COc1cccc(CCN2C(=O)c3ccccc3NC2c2ccc(OC)c(COc3c(C)cc(NC(C)=O)cc3C)c2)c1 (centres undefined) | inactive
CCOC(=O)c1ccc(-n2cnc3cc(C(=O)N4CCCCC4)ccc32)cc1 | inactive
